# Test results from ChEMBL document CHEMBL1961873, “Compounds: GSK PKIS; Assays: Nanosyn kinase panel” (2012).
# What was measured:
# [1] = target: T1, Mitogen-activated protein kinase 12 (Homo sapiens) (UniProt P53778); details: at 1 µM;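 also: values are averaged p38gamma kinase inhibition readings, compounds tested at 1 µM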
# T1 sequence (whole entry): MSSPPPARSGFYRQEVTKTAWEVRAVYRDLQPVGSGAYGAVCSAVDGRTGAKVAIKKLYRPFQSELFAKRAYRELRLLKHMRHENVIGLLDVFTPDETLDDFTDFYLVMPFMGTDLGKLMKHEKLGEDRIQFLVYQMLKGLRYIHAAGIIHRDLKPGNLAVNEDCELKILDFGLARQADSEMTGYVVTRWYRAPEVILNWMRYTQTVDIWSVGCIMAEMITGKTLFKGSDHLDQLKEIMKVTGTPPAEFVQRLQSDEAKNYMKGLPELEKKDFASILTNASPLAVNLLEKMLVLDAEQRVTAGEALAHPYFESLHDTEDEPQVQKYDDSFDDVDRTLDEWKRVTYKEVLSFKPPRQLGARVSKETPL
# [2] = target: SRSF protein kinase 1 (Homo sapiens) (UniProt Q96SB4); details: at 0.1 µM
# SRSF protein kinase 1 (Homo sapiens), sequence (Q96SB4 whole entry, canonical isoform): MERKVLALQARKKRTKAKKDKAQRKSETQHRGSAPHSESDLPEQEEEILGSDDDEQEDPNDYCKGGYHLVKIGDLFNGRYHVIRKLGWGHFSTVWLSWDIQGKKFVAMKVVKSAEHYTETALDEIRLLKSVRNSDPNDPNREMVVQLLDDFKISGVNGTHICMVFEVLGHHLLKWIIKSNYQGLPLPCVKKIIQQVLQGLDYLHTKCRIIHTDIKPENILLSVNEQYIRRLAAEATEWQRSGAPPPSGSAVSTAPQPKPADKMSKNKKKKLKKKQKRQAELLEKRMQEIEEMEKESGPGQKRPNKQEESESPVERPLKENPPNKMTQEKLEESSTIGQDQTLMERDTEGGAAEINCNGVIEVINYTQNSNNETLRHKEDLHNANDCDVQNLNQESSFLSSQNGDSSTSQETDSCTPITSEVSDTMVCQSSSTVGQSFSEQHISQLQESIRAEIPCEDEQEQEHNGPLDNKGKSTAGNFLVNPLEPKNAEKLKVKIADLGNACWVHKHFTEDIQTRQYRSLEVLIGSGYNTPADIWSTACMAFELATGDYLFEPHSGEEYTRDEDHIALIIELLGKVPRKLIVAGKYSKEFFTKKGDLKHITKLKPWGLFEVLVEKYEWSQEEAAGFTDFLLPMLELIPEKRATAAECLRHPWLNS
# [3] = target: SRSF protein kinase 1 (Homo sapiens) (UniProt Q96SB4); details: at 1 µM
# [4] = target: Phosphatidylinositol 4,5-bisphosphate 3-kinase catalytic subunit alpha isoform (Homo sapiens) (UniProt P42336); details: at 0.1 µM
# Phosphatidylinositol 4,5-bisphosphate 3-kinase catalytic subunit alpha isoform (Homo sapiens), sequence (P42336 whole entry, canonical isoform): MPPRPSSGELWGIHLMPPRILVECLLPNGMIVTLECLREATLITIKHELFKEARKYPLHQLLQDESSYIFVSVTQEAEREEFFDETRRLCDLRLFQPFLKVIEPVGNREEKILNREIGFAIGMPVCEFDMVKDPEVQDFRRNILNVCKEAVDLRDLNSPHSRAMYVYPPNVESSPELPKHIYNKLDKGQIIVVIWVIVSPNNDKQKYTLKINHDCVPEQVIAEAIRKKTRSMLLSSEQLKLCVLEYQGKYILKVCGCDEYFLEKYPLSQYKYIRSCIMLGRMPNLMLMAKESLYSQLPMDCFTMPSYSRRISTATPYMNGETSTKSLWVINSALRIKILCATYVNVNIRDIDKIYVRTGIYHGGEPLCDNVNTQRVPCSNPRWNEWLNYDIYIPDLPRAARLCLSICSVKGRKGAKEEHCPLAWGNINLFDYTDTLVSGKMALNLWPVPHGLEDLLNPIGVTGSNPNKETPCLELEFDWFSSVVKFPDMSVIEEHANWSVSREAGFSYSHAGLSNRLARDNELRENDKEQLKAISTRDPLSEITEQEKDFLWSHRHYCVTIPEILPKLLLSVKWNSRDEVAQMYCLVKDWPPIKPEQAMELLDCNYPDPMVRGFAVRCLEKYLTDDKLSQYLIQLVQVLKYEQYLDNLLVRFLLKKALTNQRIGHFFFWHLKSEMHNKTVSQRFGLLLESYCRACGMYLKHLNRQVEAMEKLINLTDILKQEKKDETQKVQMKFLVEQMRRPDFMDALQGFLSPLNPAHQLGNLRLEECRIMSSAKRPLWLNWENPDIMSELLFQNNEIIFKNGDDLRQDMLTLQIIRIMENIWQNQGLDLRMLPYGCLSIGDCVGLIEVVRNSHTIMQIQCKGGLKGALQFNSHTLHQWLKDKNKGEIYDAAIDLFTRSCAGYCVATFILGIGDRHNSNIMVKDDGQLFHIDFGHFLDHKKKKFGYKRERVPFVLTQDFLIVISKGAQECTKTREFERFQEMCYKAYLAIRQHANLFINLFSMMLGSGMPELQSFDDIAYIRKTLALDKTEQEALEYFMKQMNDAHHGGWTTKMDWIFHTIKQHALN
# [5] = target: Phosphatidylinositol 4,5-bisphosphate 3-kinase catalytic subunit alpha isoform (Homo sapiens) (UniProt P42336); details: at 1 µM
# [6] = target: T2, Phosphatidylinositol 4,5-bisphosphate 3-kinase catalytic subunit delta isoform (Homo sapiens) (UniProt O00329); details: at 0.1 µM
# T2 sequence (whole entry): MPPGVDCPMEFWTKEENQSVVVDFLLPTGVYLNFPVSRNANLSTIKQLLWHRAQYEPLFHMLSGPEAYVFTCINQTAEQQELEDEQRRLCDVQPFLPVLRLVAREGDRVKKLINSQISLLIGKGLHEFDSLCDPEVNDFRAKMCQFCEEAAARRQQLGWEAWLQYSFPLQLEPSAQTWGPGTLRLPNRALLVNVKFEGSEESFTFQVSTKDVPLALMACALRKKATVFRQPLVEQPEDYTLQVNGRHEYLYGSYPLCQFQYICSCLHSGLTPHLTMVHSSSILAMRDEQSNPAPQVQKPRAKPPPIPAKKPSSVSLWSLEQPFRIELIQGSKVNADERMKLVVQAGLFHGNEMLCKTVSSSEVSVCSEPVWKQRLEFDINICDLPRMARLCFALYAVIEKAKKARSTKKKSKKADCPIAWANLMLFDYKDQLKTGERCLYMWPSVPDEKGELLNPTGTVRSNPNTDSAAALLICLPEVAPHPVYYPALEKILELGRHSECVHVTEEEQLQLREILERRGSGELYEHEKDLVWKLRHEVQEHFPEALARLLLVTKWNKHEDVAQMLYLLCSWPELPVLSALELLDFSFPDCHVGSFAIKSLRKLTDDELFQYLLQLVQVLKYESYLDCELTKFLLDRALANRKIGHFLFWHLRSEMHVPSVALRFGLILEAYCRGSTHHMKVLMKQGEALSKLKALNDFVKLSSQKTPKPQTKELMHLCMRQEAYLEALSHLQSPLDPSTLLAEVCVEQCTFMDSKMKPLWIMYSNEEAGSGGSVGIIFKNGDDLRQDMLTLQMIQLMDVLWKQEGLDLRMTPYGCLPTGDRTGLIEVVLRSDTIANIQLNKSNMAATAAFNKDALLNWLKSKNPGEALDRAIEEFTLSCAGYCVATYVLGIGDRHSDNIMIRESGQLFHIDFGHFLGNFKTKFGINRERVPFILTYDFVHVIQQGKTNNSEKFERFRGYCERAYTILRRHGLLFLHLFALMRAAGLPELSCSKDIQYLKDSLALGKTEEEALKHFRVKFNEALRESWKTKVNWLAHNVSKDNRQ
# [7] = target: T2, Phosphatidylinositol 4,5-bisphosphate 3-kinase catalytic subunit delta isoform (Homo sapiens); details: at 1 µM
# [8] = target: Phosphatidylinositol 4-kinase beta (Homo sapiens) (UniProt Q9UBF8); details: at 0.1 µM
# Phosphatidylinositol 4-kinase beta (Homo sapiens), sequence (Q9UBF8 2-816 limits assumed): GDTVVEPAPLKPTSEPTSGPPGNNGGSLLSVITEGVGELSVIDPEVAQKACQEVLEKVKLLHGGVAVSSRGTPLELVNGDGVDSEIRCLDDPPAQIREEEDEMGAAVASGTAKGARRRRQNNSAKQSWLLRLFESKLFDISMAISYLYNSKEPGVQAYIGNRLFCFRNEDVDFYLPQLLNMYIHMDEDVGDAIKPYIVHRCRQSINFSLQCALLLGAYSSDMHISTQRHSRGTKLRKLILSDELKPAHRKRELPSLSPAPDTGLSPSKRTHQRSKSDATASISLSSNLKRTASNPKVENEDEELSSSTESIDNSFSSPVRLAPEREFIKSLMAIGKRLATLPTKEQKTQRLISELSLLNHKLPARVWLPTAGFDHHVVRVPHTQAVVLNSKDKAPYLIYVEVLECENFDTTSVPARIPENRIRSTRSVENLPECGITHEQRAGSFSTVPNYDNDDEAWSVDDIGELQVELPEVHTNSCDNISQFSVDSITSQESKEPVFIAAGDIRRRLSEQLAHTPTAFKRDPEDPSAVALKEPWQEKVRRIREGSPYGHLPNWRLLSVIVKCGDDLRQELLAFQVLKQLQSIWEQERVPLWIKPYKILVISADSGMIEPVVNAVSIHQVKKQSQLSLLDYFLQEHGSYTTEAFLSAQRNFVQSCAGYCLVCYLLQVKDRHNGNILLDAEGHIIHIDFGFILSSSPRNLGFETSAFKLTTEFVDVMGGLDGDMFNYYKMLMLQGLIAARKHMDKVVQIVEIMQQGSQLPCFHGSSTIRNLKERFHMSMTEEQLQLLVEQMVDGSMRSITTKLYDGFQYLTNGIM
# [9] = target: Phosphatidylinositol 4-kinase beta (Homo sapiens) (UniProt Q9UBF8); details: at 1 µM
# [10] = target: Sphingosine kinase 1 (Homo sapiens) (UniProt Q9NYA1); details: at 0.1 µM
# Sphingosine kinase 1 (Homo sapiens), sequence (Q9NYA1 whole entry): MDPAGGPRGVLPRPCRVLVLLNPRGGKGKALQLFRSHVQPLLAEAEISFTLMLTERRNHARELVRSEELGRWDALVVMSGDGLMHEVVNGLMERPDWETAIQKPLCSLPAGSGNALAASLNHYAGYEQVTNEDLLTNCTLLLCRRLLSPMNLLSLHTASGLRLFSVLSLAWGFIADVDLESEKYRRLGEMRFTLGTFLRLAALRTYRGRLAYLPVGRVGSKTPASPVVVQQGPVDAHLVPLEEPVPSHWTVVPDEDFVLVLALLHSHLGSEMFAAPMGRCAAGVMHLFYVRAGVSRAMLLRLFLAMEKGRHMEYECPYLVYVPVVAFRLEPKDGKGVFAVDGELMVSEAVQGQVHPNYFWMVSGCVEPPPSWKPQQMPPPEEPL
# [11] = target: Sphingosine kinase 1 (Homo sapiens) (UniProt Q9NYA1); details: at 1 µM
# [12] = target: T3, Sphingosine kinase 2 (Homo sapiens) (UniProt Q9NRA0); details: at 0.1 µM
# T3 sequence (whole entry): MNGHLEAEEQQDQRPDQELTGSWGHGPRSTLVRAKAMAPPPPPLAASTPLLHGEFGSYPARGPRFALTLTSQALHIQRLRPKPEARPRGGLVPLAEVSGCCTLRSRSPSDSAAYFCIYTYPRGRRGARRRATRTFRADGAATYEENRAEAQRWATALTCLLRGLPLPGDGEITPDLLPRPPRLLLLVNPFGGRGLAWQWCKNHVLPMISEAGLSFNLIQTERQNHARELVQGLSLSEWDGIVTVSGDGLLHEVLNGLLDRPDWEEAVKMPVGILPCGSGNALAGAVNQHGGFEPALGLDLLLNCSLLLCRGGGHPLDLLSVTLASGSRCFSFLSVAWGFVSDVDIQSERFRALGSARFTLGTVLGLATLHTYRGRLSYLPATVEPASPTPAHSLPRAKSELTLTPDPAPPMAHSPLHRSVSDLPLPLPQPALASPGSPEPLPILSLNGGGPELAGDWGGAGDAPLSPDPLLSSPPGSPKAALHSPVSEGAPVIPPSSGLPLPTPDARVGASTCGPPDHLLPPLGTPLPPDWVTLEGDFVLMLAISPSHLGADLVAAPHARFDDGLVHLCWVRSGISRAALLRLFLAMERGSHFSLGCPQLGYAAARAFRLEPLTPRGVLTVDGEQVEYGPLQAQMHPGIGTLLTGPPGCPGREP
# [13] = target: T3, Sphingosine kinase 2 (Homo sapiens); details: at 1 µM
# [14] = target: Casein kinase II subunit alpha (Homo sapiens) (UniProt P68400); details: at 0.1 µM
# Casein kinase II subunit alpha (Homo sapiens), sequence (P68400 whole entry, looked up): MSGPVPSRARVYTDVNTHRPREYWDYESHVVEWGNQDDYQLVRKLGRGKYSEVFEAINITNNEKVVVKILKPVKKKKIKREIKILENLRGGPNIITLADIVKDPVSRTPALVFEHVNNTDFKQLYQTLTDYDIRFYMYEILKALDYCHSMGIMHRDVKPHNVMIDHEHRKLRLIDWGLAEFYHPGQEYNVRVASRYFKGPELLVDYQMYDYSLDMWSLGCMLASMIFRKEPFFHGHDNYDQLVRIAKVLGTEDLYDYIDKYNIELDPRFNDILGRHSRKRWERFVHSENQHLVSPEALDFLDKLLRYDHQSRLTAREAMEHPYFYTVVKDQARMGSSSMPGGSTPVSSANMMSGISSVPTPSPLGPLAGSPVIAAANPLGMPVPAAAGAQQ
# [15] = target: Casein kinase II subunit alpha (Homo sapiens) (UniProt P68400); details: at 1 µM
# [16] = target: T4, Inhibitor of nuclear factor kappa-B kinase subunit alpha (Homo sapiens) (UniProt O15111); details: at 0.1 µM
# T4 sequence (whole entry): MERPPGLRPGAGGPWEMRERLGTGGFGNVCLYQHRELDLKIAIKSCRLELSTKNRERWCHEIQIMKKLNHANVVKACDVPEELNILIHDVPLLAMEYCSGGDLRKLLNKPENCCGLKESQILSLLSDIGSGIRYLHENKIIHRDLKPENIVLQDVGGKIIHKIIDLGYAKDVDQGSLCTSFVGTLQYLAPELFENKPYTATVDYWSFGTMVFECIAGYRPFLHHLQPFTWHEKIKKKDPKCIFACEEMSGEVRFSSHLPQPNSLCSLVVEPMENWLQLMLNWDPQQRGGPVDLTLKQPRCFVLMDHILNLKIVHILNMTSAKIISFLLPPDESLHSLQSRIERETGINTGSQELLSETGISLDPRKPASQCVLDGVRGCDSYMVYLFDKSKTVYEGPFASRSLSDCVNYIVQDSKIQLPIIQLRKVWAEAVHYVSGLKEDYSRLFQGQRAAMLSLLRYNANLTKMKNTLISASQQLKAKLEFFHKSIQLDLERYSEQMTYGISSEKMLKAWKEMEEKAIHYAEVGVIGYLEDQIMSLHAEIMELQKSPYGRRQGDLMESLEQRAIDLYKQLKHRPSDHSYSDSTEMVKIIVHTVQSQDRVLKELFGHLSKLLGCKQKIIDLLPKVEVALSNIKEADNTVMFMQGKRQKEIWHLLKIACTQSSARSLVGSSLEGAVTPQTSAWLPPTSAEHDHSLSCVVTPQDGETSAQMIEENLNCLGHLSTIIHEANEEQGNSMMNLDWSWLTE
# [17] = target: T4, Inhibitor of nuclear factor kappa-B kinase subunit alpha (Homo sapiens); details: at 1 µM
# [18] = target: T5, Inhibitor of nuclear factor kappa-B kinase subunit beta (Homo sapiens) (UniProt O14920); details: at 0.1 µM
# T5 sequence (whole entry): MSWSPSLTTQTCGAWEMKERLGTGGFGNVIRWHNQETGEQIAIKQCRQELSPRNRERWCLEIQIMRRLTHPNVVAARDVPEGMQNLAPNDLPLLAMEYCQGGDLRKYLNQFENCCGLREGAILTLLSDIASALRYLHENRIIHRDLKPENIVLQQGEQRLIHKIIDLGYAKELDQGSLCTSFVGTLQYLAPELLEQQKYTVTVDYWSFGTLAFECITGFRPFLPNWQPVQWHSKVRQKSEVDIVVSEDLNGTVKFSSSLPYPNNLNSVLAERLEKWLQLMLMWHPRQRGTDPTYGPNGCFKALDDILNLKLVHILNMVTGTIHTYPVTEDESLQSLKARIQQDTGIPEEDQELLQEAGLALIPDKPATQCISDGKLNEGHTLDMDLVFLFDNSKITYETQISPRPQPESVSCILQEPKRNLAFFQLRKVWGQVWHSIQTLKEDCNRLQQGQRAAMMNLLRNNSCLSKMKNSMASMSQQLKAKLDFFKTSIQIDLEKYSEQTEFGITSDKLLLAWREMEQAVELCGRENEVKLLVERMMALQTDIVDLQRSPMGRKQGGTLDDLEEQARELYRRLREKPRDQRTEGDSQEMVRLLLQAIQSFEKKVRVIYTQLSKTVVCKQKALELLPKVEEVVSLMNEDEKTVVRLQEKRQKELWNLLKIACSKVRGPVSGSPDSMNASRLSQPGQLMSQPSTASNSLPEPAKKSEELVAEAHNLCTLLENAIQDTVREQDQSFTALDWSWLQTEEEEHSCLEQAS
# [19] = target: T5, Inhibitor of nuclear factor kappa-B kinase subunit beta (Homo sapiens); details: at 1 µM
# [20] = target: T6, Inhibitor of nuclear factor kappa-B kinase subunit epsilon (Homo sapiens) (UniProt Q14164); details: at 0.1 µM;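 also: mean inhibition of IKKε reported, from the GSK PKIS dataset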
# T6 sequence (whole entry): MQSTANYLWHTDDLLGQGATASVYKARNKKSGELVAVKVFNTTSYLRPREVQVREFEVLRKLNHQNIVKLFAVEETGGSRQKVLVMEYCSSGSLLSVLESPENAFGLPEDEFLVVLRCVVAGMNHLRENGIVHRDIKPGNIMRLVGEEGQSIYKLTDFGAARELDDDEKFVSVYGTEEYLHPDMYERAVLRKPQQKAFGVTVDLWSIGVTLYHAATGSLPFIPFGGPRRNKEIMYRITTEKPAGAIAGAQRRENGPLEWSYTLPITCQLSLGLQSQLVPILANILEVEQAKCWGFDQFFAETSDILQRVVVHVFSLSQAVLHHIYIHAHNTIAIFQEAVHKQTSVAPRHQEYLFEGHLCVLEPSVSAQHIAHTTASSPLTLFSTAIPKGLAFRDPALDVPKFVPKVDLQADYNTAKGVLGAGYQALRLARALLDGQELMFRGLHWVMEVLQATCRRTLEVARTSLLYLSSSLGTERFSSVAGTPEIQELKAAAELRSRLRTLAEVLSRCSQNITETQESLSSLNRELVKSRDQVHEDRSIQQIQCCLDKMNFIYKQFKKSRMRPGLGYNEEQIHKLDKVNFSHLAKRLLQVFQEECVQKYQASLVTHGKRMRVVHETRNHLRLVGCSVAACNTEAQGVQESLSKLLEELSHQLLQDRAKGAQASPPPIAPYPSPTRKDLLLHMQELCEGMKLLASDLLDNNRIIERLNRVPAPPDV
Structure (SMILES),inhibition [1] [%],inhibition [2] [%],inhibition [3] [%],inhibition [4] [%],inhibition [5] [%],inhibition [6] [%],inhibition [7] [%],inhibition [8] [%],inhibition [9] [%],inhibition [10] [%],inhibition [11] [%],inhibition [12] [%],inhibition [13] [%],inhibition [14] [%],inhibition [15] [%],inhibition [16] [%],inhibition [17] [%],inhibition [18] [%],inhibition [19] [%],inhibition [20] [%]
Fc1cccc(COc2ccc(Nc3ncnc4sc(-c5ccco5)cc34)cc2Cl)c1,4.18,-1.79,-2.01,6.18,17.2,2.28,12.4,-1.28,0.68,0,-6.23,-2.56,-0.56,8.17,3.13,8.13,10.1,5.86,6.49,6.22
FC(F)(F)c1cccc(-c2nn3ncccc3c2-c2ccnc(Nc3ccc4c(c3)OCCO4)n2)c1,2.93,-2.68,-5.33,1.87,3.02,1.36,4,-4.9,3.59,-1.16,1.14,0.13,-0.65,0.21,-1.98,3.23,0.65,2.71,0.36,2.48
Nc1nc(-c2ccc(F)cc2)c(-c2ccc3ncccc3n2)s1,2.9,-1.42,1.42,7.33,20.4,7.18,32.8,8.12,7.23,0.08,-1.38,-1.13,-1.05,6.47,13,2.92,5.46,5.24,4.99,6.57
CCN(CC)S(=O)(=O)c1ccc(OC)c(Nc2ncc(-c3ccccc3)o2)c1,0.41,1.34,2.14,-0.56,-2.02,-0.81,-1.28,1.63,0.66,0.47,-3.4,-1.48,0.49,2.99,15.1,3.54,-6.23,0.24,-0.16,2.98
CN(C)CCOc1ccc(-c2nc(-c3ccncc3)c(-c3ccc4c(c3)CC/C4=N\O)[nH]2)cc1,1.28,-0.47,-0.41,3.08,3.29,1.62,4.12,-1.17,-2.78,11.7,-0.62,-0.49,-0.4,3.04,7.33,6.61,7.1,0.93,0.86,9.22
CC(C)COC(=O)c1ccc2c(c1)/C(=C/Nc1ccc(S(N)(=O)=O)cc1)C(=O)N2,-0.52,-0.82,-1.99,3.8,-1.43,0.18,2.64,4.22,-2.78,2.57,1.92,-0.06,-0.44,7.86,47.2,-1.06,3.25,-0.4,6.93,46.2
